Binding signal data for 8 sequences are collected here from article PMC7862700, “An all-to-all approach to the identification of sequence-specific readers for epigenetic DNA modifications on cytosine”.

Common to all, as to assay: DAPPL (digital affinity profiling via proximity ligation, sequencing); 10 mM Tris-HCl pH 7.5, 50 mM NaCl, 1 mM DTT, 4% glycerol, room temperature, 30 min; GST-TFs on glutathione beads, 16-mer random dsDNA library, 0.1% formaldehyde crosslink after washing; high values mean tight binding
One assay deals with T1, FEV (Homo sapiens, UniProt Q99581 1-238).
T1 sequence: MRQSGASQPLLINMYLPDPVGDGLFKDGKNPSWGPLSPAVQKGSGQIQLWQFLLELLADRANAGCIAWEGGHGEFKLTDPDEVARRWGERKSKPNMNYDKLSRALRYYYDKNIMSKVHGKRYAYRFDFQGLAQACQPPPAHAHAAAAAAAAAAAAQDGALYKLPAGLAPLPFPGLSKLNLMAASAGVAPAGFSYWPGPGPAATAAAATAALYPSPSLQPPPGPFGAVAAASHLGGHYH
Conditions: protein: recombinant; tags: N-terminal GST; dsDNA, one strand shown. The method, boiled down: (§1)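 After expression in yeast as GST fusions, human transcription factors were bound to glutathione beads, DNA-barcoded and mixed with a tag-only sample. The pools were incubated with 200 nmole of a 16-mer random double-stranded DNA library in Tris/NaCl/DTT/glycerol buffer (30 min, room temperature), washed and crosslinked with 0.1% formaldehyde. Proximity ligation with BsaI/T4 ligase ran for 1 h at 37 °C, before PCR amplification and sequencing on an Illumina NextSeq500. Binding signal is a hexamer's read frequency for a factor divided by its frequency for the tag-only sample.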

A further assay addresses ETV5 (Homo sapiens, UniProt P41161 1-510). As to conditions: protein: recombinant; tags: N-terminal GST; dsDNA, one strand shown. The method, boiled down: as §1
For a further assay, the target named is HSF1 (Homo sapiens, UniProt Q00613 1-529). Conditions: protein: recombinant; tags: N-terminal GST; chain copies: 3; dsDNA, one strand shown. The procedure, abridged:
as §1

For another assay, the target named is T2, SPIC (Homo sapiens, UniProt Q8N5J4 1-248).
T2 sequence: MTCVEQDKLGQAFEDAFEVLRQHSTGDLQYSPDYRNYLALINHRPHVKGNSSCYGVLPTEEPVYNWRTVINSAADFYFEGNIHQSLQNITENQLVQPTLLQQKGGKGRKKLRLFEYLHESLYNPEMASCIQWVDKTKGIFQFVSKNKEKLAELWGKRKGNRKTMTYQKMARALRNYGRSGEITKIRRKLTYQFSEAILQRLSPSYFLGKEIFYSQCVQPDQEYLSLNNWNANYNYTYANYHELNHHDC
Conditions: protein: recombinant; tags: N-terminal GST; dsDNA, one strand shown. The procedure, abridged: as §1

A further assay addresses ELF4 (Homo sapiens, UniProt Q99607 1-663). Conditions: protein: recombinant; tags: N-terminal GST; dsDNA, one strand shown. The procedure, abridged:
as §1

The target of another assay is T3, ELK4 (Homo sapiens, UniProt P28324-2 1-405).
T3 sequence: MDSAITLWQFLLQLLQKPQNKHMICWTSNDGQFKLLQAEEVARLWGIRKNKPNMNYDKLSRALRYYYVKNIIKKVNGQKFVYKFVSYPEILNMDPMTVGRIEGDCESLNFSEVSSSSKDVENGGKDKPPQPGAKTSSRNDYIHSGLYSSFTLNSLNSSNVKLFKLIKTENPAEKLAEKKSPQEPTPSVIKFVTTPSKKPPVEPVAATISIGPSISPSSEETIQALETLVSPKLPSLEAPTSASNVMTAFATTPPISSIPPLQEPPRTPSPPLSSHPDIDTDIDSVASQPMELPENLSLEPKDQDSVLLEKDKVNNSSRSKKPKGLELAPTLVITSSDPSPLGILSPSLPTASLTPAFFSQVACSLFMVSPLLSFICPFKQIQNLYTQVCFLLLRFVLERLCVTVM
As to conditions: protein: recombinant; tags: N-terminal GST; dsDNA, one strand shown. The method, boiled down: as §1

For the next assay, the target named is T4, ETV2 (Homo sapiens, UniProt O00321 1-342).
T4 sequence: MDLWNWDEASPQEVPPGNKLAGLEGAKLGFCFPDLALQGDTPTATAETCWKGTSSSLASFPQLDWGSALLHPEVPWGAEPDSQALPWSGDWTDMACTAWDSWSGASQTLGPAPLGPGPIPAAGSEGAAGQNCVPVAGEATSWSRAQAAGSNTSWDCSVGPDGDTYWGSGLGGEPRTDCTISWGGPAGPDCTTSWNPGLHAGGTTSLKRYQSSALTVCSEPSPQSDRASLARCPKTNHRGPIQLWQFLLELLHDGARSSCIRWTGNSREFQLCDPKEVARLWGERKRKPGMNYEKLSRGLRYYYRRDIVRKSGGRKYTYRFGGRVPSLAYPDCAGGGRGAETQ
Conditions: protein: recombinant; tags: N-terminal GST; dsDNA, one strand shown. The procedure, abridged:
as §1

The target of a further assay is T5, ELF3 (Homo sapiens, UniProt P78545 1-371).
T5 sequence: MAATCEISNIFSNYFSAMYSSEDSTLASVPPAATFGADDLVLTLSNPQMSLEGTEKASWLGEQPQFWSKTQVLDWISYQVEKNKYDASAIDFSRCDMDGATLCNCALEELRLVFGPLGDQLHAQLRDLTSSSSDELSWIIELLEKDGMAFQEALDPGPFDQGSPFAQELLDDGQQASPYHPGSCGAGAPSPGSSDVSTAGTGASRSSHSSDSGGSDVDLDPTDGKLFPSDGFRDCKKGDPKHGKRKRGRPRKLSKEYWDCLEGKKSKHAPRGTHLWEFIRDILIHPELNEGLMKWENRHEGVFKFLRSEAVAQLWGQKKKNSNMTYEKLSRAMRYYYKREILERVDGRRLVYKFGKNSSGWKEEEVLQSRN
As to conditions: protein: recombinant; tags: N-terminal GST; dsDNA, one strand shown. The method, boiled down: as §1

For the next assay, the target named is CRX (Homo sapiens, UniProt O43186 1-299). As to conditions: protein: recombinant; tags: N-terminal GST; dsDNA, one strand shown. The procedure, abridged:
as §1

Another assay addresses ETV1 (Homo sapiens, UniProt P50549 1-477). As to conditions: protein: recombinant; tags: N-terminal GST; dsDNA, one strand shown. The procedure, abridged:
as §1

Sequence of ETV1 (P50549 whole entry): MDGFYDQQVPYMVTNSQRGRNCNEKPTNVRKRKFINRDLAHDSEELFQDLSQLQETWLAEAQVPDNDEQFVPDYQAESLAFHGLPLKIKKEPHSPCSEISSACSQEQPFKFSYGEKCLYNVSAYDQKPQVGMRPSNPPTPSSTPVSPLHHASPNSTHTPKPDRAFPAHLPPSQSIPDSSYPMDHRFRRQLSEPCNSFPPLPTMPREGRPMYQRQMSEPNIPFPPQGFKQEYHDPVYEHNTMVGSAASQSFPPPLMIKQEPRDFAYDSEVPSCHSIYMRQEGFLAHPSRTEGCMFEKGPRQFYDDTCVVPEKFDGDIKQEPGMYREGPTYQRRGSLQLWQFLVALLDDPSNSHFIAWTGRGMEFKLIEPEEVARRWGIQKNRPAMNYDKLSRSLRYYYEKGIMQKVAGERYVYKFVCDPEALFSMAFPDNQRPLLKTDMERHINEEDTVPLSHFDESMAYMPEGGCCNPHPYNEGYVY
Sequence of ETV5 (P41161 whole entry): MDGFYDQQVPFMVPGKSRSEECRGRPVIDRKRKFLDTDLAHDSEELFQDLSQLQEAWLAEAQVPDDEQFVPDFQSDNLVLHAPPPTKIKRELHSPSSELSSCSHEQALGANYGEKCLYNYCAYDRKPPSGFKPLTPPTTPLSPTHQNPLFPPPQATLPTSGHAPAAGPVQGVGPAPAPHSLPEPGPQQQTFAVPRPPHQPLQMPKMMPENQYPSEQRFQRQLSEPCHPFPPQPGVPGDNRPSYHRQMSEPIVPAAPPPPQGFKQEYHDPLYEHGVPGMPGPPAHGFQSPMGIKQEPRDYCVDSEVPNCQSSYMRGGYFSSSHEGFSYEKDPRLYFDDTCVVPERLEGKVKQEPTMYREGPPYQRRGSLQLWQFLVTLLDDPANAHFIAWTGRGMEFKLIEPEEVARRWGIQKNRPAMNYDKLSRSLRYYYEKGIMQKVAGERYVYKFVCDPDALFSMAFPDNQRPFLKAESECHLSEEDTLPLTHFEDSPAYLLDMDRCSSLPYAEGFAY
Sequence of ELF4 (Q99607 whole entry): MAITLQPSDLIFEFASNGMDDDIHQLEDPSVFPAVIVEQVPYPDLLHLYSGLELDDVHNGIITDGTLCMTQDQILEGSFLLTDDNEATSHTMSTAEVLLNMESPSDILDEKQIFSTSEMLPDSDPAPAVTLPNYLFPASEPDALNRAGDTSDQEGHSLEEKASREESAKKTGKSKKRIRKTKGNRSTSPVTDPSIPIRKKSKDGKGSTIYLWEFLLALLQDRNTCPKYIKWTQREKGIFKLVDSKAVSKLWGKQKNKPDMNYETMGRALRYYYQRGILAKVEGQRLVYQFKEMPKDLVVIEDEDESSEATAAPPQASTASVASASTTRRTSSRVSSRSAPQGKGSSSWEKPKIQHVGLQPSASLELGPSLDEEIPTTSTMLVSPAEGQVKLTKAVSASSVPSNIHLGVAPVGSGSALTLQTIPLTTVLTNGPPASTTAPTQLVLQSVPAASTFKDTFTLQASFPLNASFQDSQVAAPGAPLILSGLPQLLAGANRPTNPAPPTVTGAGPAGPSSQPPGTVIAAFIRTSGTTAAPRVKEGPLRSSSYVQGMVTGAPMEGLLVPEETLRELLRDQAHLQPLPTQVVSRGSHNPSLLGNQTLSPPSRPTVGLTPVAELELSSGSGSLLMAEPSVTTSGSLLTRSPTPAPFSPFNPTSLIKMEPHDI
Sequence of HSF1 (Q00613 whole entry): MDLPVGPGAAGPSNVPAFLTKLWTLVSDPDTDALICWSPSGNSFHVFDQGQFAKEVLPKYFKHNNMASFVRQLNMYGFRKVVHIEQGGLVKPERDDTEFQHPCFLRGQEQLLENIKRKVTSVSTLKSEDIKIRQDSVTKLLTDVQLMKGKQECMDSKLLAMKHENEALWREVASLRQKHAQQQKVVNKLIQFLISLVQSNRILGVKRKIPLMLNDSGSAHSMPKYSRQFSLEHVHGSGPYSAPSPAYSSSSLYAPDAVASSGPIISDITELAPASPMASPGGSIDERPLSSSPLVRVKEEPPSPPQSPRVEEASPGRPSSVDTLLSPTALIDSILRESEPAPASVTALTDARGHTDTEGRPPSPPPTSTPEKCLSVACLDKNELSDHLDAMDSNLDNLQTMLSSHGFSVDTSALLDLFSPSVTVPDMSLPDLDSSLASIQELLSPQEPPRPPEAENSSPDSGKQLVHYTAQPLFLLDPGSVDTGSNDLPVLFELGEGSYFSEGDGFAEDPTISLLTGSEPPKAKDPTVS
Sequence of CRX (O43186 whole entry): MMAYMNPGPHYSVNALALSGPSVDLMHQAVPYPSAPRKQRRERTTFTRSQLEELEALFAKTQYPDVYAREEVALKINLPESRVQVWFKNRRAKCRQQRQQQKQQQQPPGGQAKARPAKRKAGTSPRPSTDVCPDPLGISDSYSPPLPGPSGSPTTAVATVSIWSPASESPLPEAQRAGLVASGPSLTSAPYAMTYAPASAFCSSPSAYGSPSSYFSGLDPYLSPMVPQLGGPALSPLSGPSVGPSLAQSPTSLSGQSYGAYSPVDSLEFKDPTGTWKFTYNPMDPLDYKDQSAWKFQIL

Regarding ACGCTA, the binding signal in the assay with FEV is 1.13 fold enrichment (6-mer frequency, TF over GST control); in the assay with ETV5 it was 1.17 fold enrichment (6-mer frequency, TF over GST control); with HSF1 it was 1.12 fold enrichment (6-mer frequency, TF over GST control); with SPIC, 1.09 fold enrichment (6-mer frequency, TF over GST control); with ELF4, 1.25 fold enrichment (6-mer frequency, TF over GST control); with ELK4 it was 1.06 fold enrichment (6-mer frequency, TF over GST control). In addition, the binding signal was 1.28 fold enrichment (6-mer frequency, TF over GST control) with ETV2; 1.17 fold enrichment (6-mer frequency, TF over GST control) with ELF3; 1.18 fold enrichment (6-mer frequency, TF over GST control) with CRX; 1.09 fold enrichment (6-mer frequency, TF over GST control) with ETV1.

Consider AATACG, for which the binding signal with FEV was 1.19 fold enrichment (6-mer frequency, TF over GST control); in the assay with ETV5 it was 1.27 fold enrichment (6-mer frequency, TF over GST control); with HSF1 it was 1.26 fold enrichment (6-mer frequency, TF over GST control); with SPIC, 1.17 fold enrichment (6-mer frequency, TF over GST control); with ELF4 it was 1.29 fold enrichment (6-mer frequency, TF over GST control); in the assay with ELK4, 1.02 fold enrichment (6-mer frequency, TF over GST control). In addition, the binding signal with ETV2 is 1.19 fold enrichment (6-mer frequency, TF over GST control); with ELF3, 1.24 fold enrichment (6-mer frequency, TF over GST control); with CRX it was 1.36 fold enrichment (6-mer frequency, TF over GST control); in the assay with ETV1 it was 1.28 fold enrichment (6-mer frequency, TF over GST control).

As to CAATAA, the binding signal was 1.1 fold enrichment (6-mer frequency, TF over GST control) in the assay with FEV; 1.14 fold enrichment (6-mer frequency, TF over GST control) with ETV5; 1.24 fold enrichment (6-mer frequency, TF over GST control) in the assay with HSF1; 1.2 fold enrichment (6-mer frequency, TF over GST control) in the assay with SPIC; 1.16 fold enrichment (6-mer frequency, TF over GST control) with ELF4; 1.14 fold enrichment (6-mer frequency, TF over GST control) with ELK4. Further, the binding signal with ETV2 is 1.14 fold enrichment (6-mer frequency, TF over GST control); in the assay with ELF3 it was 1.27 fold enrichment (6-mer frequency, TF over GST control); with CRX it was 1.46 fold enrichment (6-mer frequency, TF over GST control); with ETV1 it was 1.11 fold enrichment (6-mer frequency, TF over GST control).

As for TGCTCG, the binding signal is 1.23 fold enrichment (6-mer frequency, TF over GST control) with FEV; 1.31 fold enrichment (6-mer frequency, TF over GST control) with ETV5; 1.56 fold enrichment (6-mer frequency, TF over GST control) with HSF1; 1.33 fold enrichment (6-mer frequency, TF over GST control) with SPIC; 1.24 fold enrichment (6-mer frequency, TF over GST control) with ELF4; 1.26 fold enrichment (6-mer frequency, TF over GST control) with ELK4. Moreover, the binding signal was 1.21 fold enrichment (6-mer frequency, TF over GST control) in the assay with ETV2; 1.28 fold enrichment (6-mer frequency, TF over GST control) with ELF3; 1.17 fold enrichment (6-mer frequency, TF over GST control) with CRX; 1.28 fold enrichment (6-mer frequency, TF over GST control) with ETV1.

For the sequence TTGTTA, the binding signal in the assay with FEV was 1.3 fold enrichment (6-mer frequency, TF over GST control); with ETV5, 1.31 fold enrichment (6-mer frequency, TF over GST control); in the assay with HSF1 it was 1.34 fold enrichment (6-mer frequency, TF over GST control); with SPIC it was 1.31 fold enrichment (6-mer frequency, TF over GST control); in the assay with ELF4, 1.32 fold enrichment (6-mer frequency, TF over GST control); with ELK4, 1.47 fold enrichment (6-mer frequency, TF over GST control). The binding signal is 1.35 fold enrichment (6-mer frequency, TF over GST control) with ETV2; 1.08 fold enrichment (6-mer frequency, TF over GST control) in the assay with ELF3; 1.61 fold enrichment (6-mer frequency, TF over GST control) in the assay with CRX; 1.35 fold enrichment (6-mer frequency, TF over GST control) in the assay with ETV1.

As for TCACGT, the binding signal in the assay with FEV was 1.19 fold enrichment (6-mer frequency, TF over GST control); with ETV5, 1.24 fold enrichment (6-mer frequency, TF over GST control); with HSF1 it was 1.13 fold enrichment (6-mer frequency, TF over GST control); with SPIC, 1.19 fold enrichment (6-mer frequency, TF over GST control); in the assay with ELF4, 1.23 fold enrichment (6-mer frequency, TF over GST control); with ELK4, 1.27 fold enrichment (6-mer frequency, TF over GST control). Besides, the binding signal with ETV2 is 1.02 fold enrichment (6-mer frequency, TF over GST control); with ELF3, 1.01 fold enrichment (6-mer frequency, TF over GST control); with CRX, 1.15 fold enrichment (6-mer frequency, TF over GST control); with ETV1, 1.26 fold enrichment (6-mer frequency, TF over GST control).

With CCCGAC, the binding signal is 1.38 fold enrichment (6-mer frequency, TF over GST control) with FEV; 1.31 fold enrichment (6-mer frequency, TF over GST control) with ETV5; 1.19 fold enrichment (6-mer frequency, TF over GST control) with HSF1; 1.53 fold enrichment (6-mer frequency, TF over GST control) with SPIC; 1.29 fold enrichment (6-mer frequency, TF over GST control) with ELF4; 1.43 fold enrichment (6-mer frequency, TF over GST control) in the assay with ELK4. Also, the binding signal in the assay with ETV2 was 1.46 fold enrichment (6-mer frequency, TF over GST control); in the assay with ELF3 it was 1.53 fold enrichment (6-mer frequency, TF over GST control); with CRX it was 1.06 fold enrichment (6-mer frequency, TF over GST control); with ETV1 it was 1.36 fold enrichment (6-mer frequency, TF over GST control).

Turning to TACTGT, the binding signal was 1.11 fold enrichment (6-mer frequency, TF over GST control) in the assay with FEV; 1.15 fold enrichment (6-mer frequency, TF over GST control) in the assay with ETV5; 1.05 fold enrichment (6-mer frequency, TF over GST control) with HSF1; 1.1 fold enrichment (6-mer frequency, TF over GST control) with SPIC; 1.12 fold enrichment (6-mer frequency, TF over GST control) with ELF4; 1.25 fold enrichment (6-mer frequency, TF over GST control) in the assay with ELK4. Besides, the binding signal with ETV2 was 1.34 fold enrichment (6-mer frequency, TF over GST control); with ELF3, 1.03 fold enrichment (6-mer frequency, TF over GST control); with CRX it was 1.11 fold enrichment (6-mer frequency, TF over GST control); in the assay with ETV1, 1.17 fold enrichment (6-mer frequency, TF over GST control).
